Bioassay records deposited in PubChem by several laboratories.
Sampled rows, rich in hits. Any-hit rate of the full collection: about 1.3%.
NCOA2 inhibitor: human SRC2 (NCOA2) inhibition. Q15596. HEK293 GAL4-SRC2 luciferase reporter, luminescence. inhibition, % at 9 µM. hit rate 0.17% among 370,000;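 active means inhibition above the mean inhibition of all tested compounds plus 3 SD, set per campaign, cut at about 52% in these data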;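 further: 0% = DMSO treated cells and 100% = cells given Gossypol at 36 µM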
SRC1 inh: human NCOA1 inhibition | Q15788 | HEK293 GAL4-SRC1 luciferase reporter, luminescence | inhibition, % at 3.6 µM | hit rate 0.12% among 360,000 | AID 588354;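 active means inhibition above the campaign mean plus 3 SD, with each screening campaign given its own cutoff, cut at about 60% in these data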;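 further: 0% = DMSO treated cells and 100% = gossypol at 36 µM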
NCOA3 inh: inhibitors of human steroid receptor coactivator 3 (SRC3). Q9Y6Q9. HEK293 GAL4-SRC3 luciferase reporter, luminescence. inhibition, % at 3.6 µM. hit rate 0.17% among 360,000. AID 588352;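 active means inhibition above a per-campaign cutoff, the mean of all compounds plus 3 SD, cut at about 60% in these data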;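 further: 0% = DMSO-treated cells and 100% = gossypol-treated cells at 36 µM; higher means less SRC3-driven luciferase light from the GAL4 reporter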
NR5A2 inv ag: inverse agonists of human LRH-1 (NR5A2); hit rate 0.13% among 360,000; AID 602396; inhibition, % at 3.6 µM; HEK293T StAR-luciferase reporter, LRH-1 transfected, 24 h;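 active means inhibition above the mean inhibition of all tested compounds plus 3 SD, cut at about 73% in these data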;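 further: 0% = DMSO wells and 100% = reporter-only cells lacking LRH-1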
NR2F2 inh: NR2F2 (human) inhibition, primary screen | P24468 | HEK293T NGFI-A luciferase reporter, luminescence | inhibition, % at 8.6 µM | hit rate 0.7% among 370,000 | AID 686940;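 active means inhibition above a per-plate cutoff, mean inhibition of test wells between control levels plus 3 SD, cut at about 38% in these data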;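 further: cells cotransfected with COUP-TFII expression vector driving the NGFI-A reporter; 0% = median of COUP-TF2 test wells and 100% = reporter-only cells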
Gli-Sufu block: antagonists of Gli-Sufu signaling; AID 588413; hit rate 0.74% among 340,000; Sufu-KO-LIGHT fibroblasts, Gli luciferase reporter luminescence; inhibition, % at 5 µM;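 active means inhibition above about 55%, limit read from the data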;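 further: 0% = DMSO-treated cells and 100% = wells with medium but no cells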
Gli antag conf: Gli-SUFU antagonism confirmation, single concentration. shares compounds with Gli-Sufu block. Sufu-KO-LIGHT cells, Gli luciferase reporter, luminescence. inhibition, % at 5 µM. hit rate 40% among 2,500;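 active means mean inhibition at 5 µM reaching about 45%, limit read from the data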;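 further: plate controls were DMSO-treated cells for no effect and wells lacking cells for full effect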
SufuKO cytotox: cytotoxic in Gli-SUFU antagonist counter-screen. AID 651994. shares compounds with Gli-Sufu block. Sufu-KO-LIGHT cells cytotoxicity, ATP luminescence. cytotoxicity, % at 5 µM. hit rate 32% among 2,500;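 active means mean cytotoxicity at 5 µM above about 25%, limit read from the data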;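 further: cells exposed to compound overnight for roughly 16 to 18 hours; plate controls were DMSO wells with cells for no effect and medium without cells for full effect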
Wnt3a counter: Wnt3a reporter inhibition counter-screen. shares compounds with Gli-Sufu block. Wnt-LIGHT cells, Wnt3a-driven luciferase reporter, luminescence. inhibition, % at 6.25 µM. hit rate 20% among 2,500;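 active means mean inhibition above about 25%, limit read from the data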
Gal4-VP16 ctr: inhibits VP16 reporter, flagging COUP-TFII antagonist hits; HEK293 Gal4-VP16 luciferase reporter, luminescence; AID 687007; inhibition, % at 8.5 µM; hit rate 25% among 2,500; shares compounds with NR2F2 inh; in the data active means inhibition above about 13%
NR2F2 inh conf: confirmation of human COUP-TFII (NR2F2) inhibitors. shares compounds with NR2F2 inh. HEK293 NGFI-A luciferase reporter, luminescence. inhibition, % at 8.5 µM. hit rate 45% among 2,500. AID 687008;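 active means mean inhibition over three repeats above a set limit taken from the earlier primary screen, cut at about 38% in these data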;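 further: 100% = cells given the luciferase reporter alone without the COUP-TF2 vector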
An asterisk follows results filed as active; / = no result given.

SMILES	NCOA2 inhibitor	SRC1 inh	NCOA3 inh	NR5A2 inv ag	NR2F2 inh	Gli-Sufu block	Gli antag conf	SufuKO cytotox	Wnt3a counter	Gal4-VP16 ctr	NR2F2 inh conf
O=C(NCc1ccccc1)c1cc(C2CCCN(C(=O)C3CC3)C2)on1 (centres undefined)	15	-38	-29	-27	-26	/	/	/	/	/	/
COCCn1c(SCC(=O)Nc2cc(C)on2)nc2c(c1=O)SCC2	29	12	12	8	-5	52	20	-4	-11	/	/
CC12CCC(=O)C=C1CCC1C2CCC2(C)C(c3csc(N)n3)CCC12 (centres undefined)	38	23	19	27	57*	58*	62*	40*	46*	9	45*
COc1cccc(N2CCN(c3ncnc4c3[nH]c3ccccc34)CC2C)c1 (centres undefined)	61*	/	/	/	76*	/	/	/	/	19*	84*
Cc1ccc(S(=O)(=O)N(CC(=O)NC2CCC(C)CC2)c2cc(C)cc(C)c2)cc1 (centres undefined)	-53	/	/	/	-13	/	/	/	/	/	/
O=C(Nc1ccc(S(=O)(=O)N2CCCC2)cc1)c1cnccn1	5	5	1	9	12	3	/	/	/	/	/
CCCCNC(=O)CNC(=O)c1nn(-c2ccc(OC)cc2OC)c(=O)c2ccccc12	-20	-7	16	6	6	8	/	/	/	/	/
O=C(NCc1nc2ccccc2[nH]1)c1ccc(Cl)c(S(=O)(=O)N2CCCC2)c1	-28	-4	-17	-9	-1	11	/	/	/	/	/
Cn1nccc1C(=O)NC1CCCc2c1cnn2-c1ccc(C(C)(C)C)cc1 (centres undefined)	26	11	34	45	69*	76*	/	/	/	-4	69*
CCc1cccc(CC)c1NC(=S)/C(=C(\[O-])c1ccc(Cl)s1)[n+]1ccccc1	-1	-6	15	-3	-4	53	25	18	-4	/	/
COc1ccc(CNC(=O)CSc2nc3c([nH]2)c(=O)n(C)c(=O)n3C)cc1	-2	/	/	/	7	/	/	/	/	/	/
NC(=O)c1ccc(N2CCN(S(=O)(=O)c3cccs3)CC2)c([N+](=O)[O-])c1	-10	16	34	48	60*	56*	65*	14	36*	5	56*
Cc1nn(C)c(C)c1/C=C/C(=O)c1ccc(Cl)cc1Cl	-12	9	23	33	47*	64*	63*	23	-5	-9	38*
CCC(C)(C)c1ccc(Oc2ccc(N)cc2)cc1	91*	68*	77*	69	95*	74*	83*	31*	105*	91*	98*
c1csc(CCNc2ncnc3sc4c(c23)CCC4)c1	17	16	29	46	67*	56*	60*	30*	1	3	46*
Cn1c(CCN2CCN(c3ccccn3)CC2)nc2cc(NC(=O)COc3ccc(Cl)cc3)ccc21	14	23	48	46	61*	61*	31	-10	29*	-3	59*
Cc1cc(NC(=O)CSc2cc(Cl)ccc2Cl)n(-c2ccccc2)n1	-4	-49	19	13	7	52	22	7	-5	/	/
O=C(Nc1cccc(S(=O)(=O)Nc2ccccc2Cl)c1)c1ccc(Cl)nc1	16	33	43	41	47*	35	/	/	/	10	40*
O=C(NCc1ccc(C(=O)N2CCCN(Cc3ccccc3)CC2)cc1)c1cccc(Br)c1	-5	/	/	/	16	/	/	/	/	/	/
